Growth data for 39 compounds are collected here from PubChem BioAssay (NCI).

Compounds without any hit were thinned out: in the full panel of roughly 83,000, 20% have a hit.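 Interpretation: 100, growth as untreated; towards 0, rising growth inhibition; 0, no net growth; 0 to -100, cell death. Compounds scoring below 10 were considered active.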 Active and inactive are the calls of the source.

The first assay concerns NCI-H23 lung. Briefly: NCI-60 one-dose screen, 48 h (100 = growth as untreated, 0 = no growth, -100 = all killed). Particulars: 10 µM unless noted.
Regarding `C=C(C)[C@@H]1CC[C@]2(CNCCO)CC[C@]3(C)[C@H](CC[C@@H]4[C@@]5(C)CCC(N)[C@@](C)(CO)[C@@H]5CC[C@]43C)[C@@H]12` (stereo partly drawn), the growth was 46.8% (inactive).

Regarding `O=S(=O)(NCCNc1cc(-c2c(-c3cccc(O)c3)nc3sccn23)ccn1)c1ccc(Cl)cc1`, the growth was 79.1% (inactive).

`CC(C)(C)Nc1c(-c2c3ccccc3cc3ccccc23)nc2ccccn12`: the growth was 77.4% (inactive).

`CN(C)CCOC(=O)Nc1ccc(Cl)cc1`: the growth is 102% (inactive).

As to `CCOc1ccc(-c2nc3ccc(-c4nc5ccc(N6CCN(C)CC6)cc5[nH]4)cc3[nH]2)cc1OCC`, the growth is -7.66% (active).

Take `N[C@H]1CCC[C@@H]1NCCCCN1C(=O)c2cccc3cccc(c23)C1=O`: the growth was 71% (inactive).

For the compound `COc1ccc(/C=C(\C#N)n2nnc3cc(F)c(F)cc32)c(OC)c1OC`, the growth was 71.8% (inactive).

`COc1cc2ccccc2cc1C(=O)NC(=S)Nc1ccc(-c2nc3ccccc3[nH]2)cc1`: the growth was 72.9% (inactive).

For the compound `Cc1ccc(/C=C(\C#N)n2nnc3cc(Cl)c(Cl)cc32)cc1`, the growth was 24.8% (inactive).

Turning to `CC(C)(O)c1cccc(F)c1`, the growth is 104% (inactive).

With `O=C1Nc2ccc(Cl)cc2/C1=N/N=C/c1c[nH]c2ccccc12`, the growth was 86.1% (inactive).

Take `N#Cc1c(-c2ccccc2)nc(SCC2CO2)nc1N1CCOCC1` (stereo not drawn): the growth is 71.4% (inactive).

For `COc1cc2c(cc1OC)-c1ccc3cc4c(cc3c1N(CCCN(C)C)C2)OCO4`, the growth is 48.7% (inactive).

As to `C=C1C(=O)O[C@H]2[C@H]1CC/C(Cn1cc(CNCCc3c[nH]c4ccc(Cl)cc34)nn1)=C\CC[C@@]1(C)O[C@@H]21`, the growth was 92.9% (inactive).

For the compound `C#CC[C@H](N)C(=O)O`, the growth was 103% [20 µM] (inactive).

As to `O=C(Oc1ccc([N+](=O)[O-])cc1)c1ccc(CBr)cc1`, the growth was 98.5% (inactive).

As to `OC(CBr)c1ccnc2ccccc12` (stereo not drawn), the growth was 96.8% (inactive).

For the compound `CCCNCC(=O)Nc1ccc(C(=O)OC(C)(C)CC)cc1`, the growth was 102% (inactive).

As for `CC(=O)c1cc2c(o1)C(=O)c1ccccc1C2=O`, the growth is -33.2% (active).

Take `CS(=O)(=O)c1ccc(-c2[nH]c3ccc(F)cc3c2/C=N/NC(N)=S)cc1`: the growth was 38.1% (inactive).

For `CC(C)c1ccc(C(=O)OC(=O)c2ccc(C(C)C)cc2)cc1`, the growth was 86.4% (inactive).

`N=C(N)c1ccc(-c2ccc(-c3ccc(Cl)c(Cl)c3)o2)nc1`: the growth was 65.5% (inactive).

As to `N#C/C=C(\c1ccc([N+](=O)[O-])cc1)n1nnc2cc(Cl)c(Cl)cc21`, the growth was 40.8% (inactive).

With `CS(=O)(=O)c1ccc(-c2nc3cc(Cl)ccc3n2CC(=O)NO)cc1`, the growth was 94.7% (inactive).

For `CC(=O)Nc1cccc(C2=CC(c3ccc(C)cc3)n3ncnc3N2)c1` (stereo not drawn), the growth is 97.4% (inactive).

For `CCn1c(Sc2nnc(NC(=O)CCN3CCCC3)s2)nc2c1c(=O)n(C)c(=O)n2C`, the growth was 106% (inactive).

`N#Cc1c(NC(=O)c2cccc(C(F)(F)F)c2)sc2c1CCC(=O)C2`: the growth was 0.847% (active).

`CC(C)(C)c1ccc(C(=O)Nc2sc3c(c2C(N)=O)CCC(=O)C3)cc1`: the growth was -15% (active).

As to `CCOC(=O)c1c(C)nc2c(c1N)/C(=C/c1cc(OC)c(OC)c(OC)c1)C(=O)N2c1ccc(OC)cc1`, the growth is 78.8% (inactive).

In the case of `Nc1nc(Nc2ccc(Cl)cc2)nn1S(=O)(=O)c1ccc(-c2ccc(F)cc2)cc1`, the growth was 92% (inactive).

Consider `CCNCCNc1cc(-c2ccc(C(F)(F)F)cc2)c(C#N)c2nc3cc(Cl)c(Cl)cc3n12`, for which the growth is -76.6% (active).

As to `C=CCN1C(=O)[C@]2(SC1=S)[C@H](c1cccc(Cl)c1)CN(C)[C@]21C(=O)NC2C=CC(Cl)=C[C@H]21` (stereo partly drawn), the growth is 45.7% (inactive).

As for `O=C(/C=C/C12c3ccccc3C(c3ccccc31)C1C(=O)N(c3ccccc3)C(=O)C12)c1ccccc1` (stereo not drawn), the growth is 5.23% (active).

With `O=S(=O)(Nc1ccsc1-c1nc(-c2ccccc2)no1)c1cc(Cl)cc(Cl)c1`, the growth was 94.4% (inactive).

`CNC1(C#N)CCN(Cc2ccccc2)CC1`: the growth was 97.6% (inactive).

Turning to `COc1cc2cc(Oc3ccc(NC(=O)Nc4cc(C(F)(F)F)cc(C(F)(F)F)c4)cc3)c(C)nc2cc1OCCN1CCCCC1`, the growth was -73.3% (active).

Take `CC(C)n1nc(C#Cc2cccc3cc(-c4cccc(C(F)(F)F)c4)ncc23)c2c(N)ncnc21`: the growth is 78.6% (inactive).

In the case of `N[C@@H]1CCC[C@H]1NCCCCN1C(=O)c2cccc3cccc(c23)C1=O`, the growth is 80.4% (inactive).

Take `CCN(CC)CCOC(=O)N1c2ccccc2Sc2ccccc21`: the growth was 104% (inactive).

A further assay has as its system NCI-H226 lung. The description is as above. Particulars: 10 µM unless noted.
Consider `C=C(C)[C@@H]1CC[C@]2(CNCCO)CC[C@]3(C)[C@H](CC[C@@H]4[C@@]5(C)CCC(N)[C@@](C)(CO)[C@@H]5CC[C@]43C)[C@@H]12` (stereo partly drawn), for which the growth is 94.1% (inactive).

In the case of `O=S(=O)(NCCNc1cc(-c2c(-c3cccc(O)c3)nc3sccn23)ccn1)c1ccc(Cl)cc1`, the growth was 62.4% (inactive).

With `CC(C)(C)Nc1c(-c2c3ccccc3cc3ccccc23)nc2ccccn12`, the growth is 83.9% (inactive).

Take `CN(C)CCOC(=O)Nc1ccc(Cl)cc1`: the growth is 88.8% (inactive).

For `CCOc1ccc(-c2nc3ccc(-c4nc5ccc(N6CCN(C)CC6)cc5[nH]4)cc3[nH]2)cc1OCC`, the growth is -8.92% (active).

On to `N[C@H]1CCC[C@@H]1NCCCCN1C(=O)c2cccc3cccc(c23)C1=O`, for which the growth was 83.8% (inactive).

For `COc1ccc(/C=C(\C#N)n2nnc3cc(F)c(F)cc32)c(OC)c1OC`, the growth is 83% (inactive).

Regarding `COc1cc2ccccc2cc1C(=O)NC(=S)Nc1ccc(-c2nc3ccccc3[nH]2)cc1`, the growth is 102% (inactive).

With `Cc1ccc(/C=C(\C#N)n2nnc3cc(Cl)c(Cl)cc32)cc1`, the growth is -9.44% (active).

Regarding `CC(C)(O)c1cccc(F)c1`, the growth was 105% (inactive).

On to `O=C1Nc2ccc(Cl)cc2/C1=N/N=C/c1c[nH]c2ccccc12`, for which the growth is 81.9% (inactive).

As to `N#Cc1c(-c2ccccc2)nc(SCC2CO2)nc1N1CCOCC1` (stereo not drawn), the growth is 75% (inactive).

For the compound `COc1cc2c(cc1OC)-c1ccc3cc4c(cc3c1N(CCCN(C)C)C2)OCO4`, the growth was 57.6% (inactive).

With `C=C1C(=O)O[C@H]2[C@H]1CC/C(Cn1cc(CNCCc3c[nH]c4ccc(Cl)cc34)nn1)=C\CC[C@@]1(C)O[C@@H]21`, the growth is 91.1% (inactive).

As to `C#CC[C@H](N)C(=O)O`, the growth was 106% [20 µM] (inactive).

Turning to `O=C(Oc1ccc([N+](=O)[O-])cc1)c1ccc(CBr)cc1`, the growth is 106% (inactive).

Consider `OC(CBr)c1ccnc2ccccc12` (stereo not drawn), for which the growth was 92.3% (inactive).

As to `CCCNCC(=O)Nc1ccc(C(=O)OC(C)(C)CC)cc1`, the growth was 95% (inactive).

With `CC(=O)c1cc2c(o1)C(=O)c1ccccc1C2=O`, the growth is -59.1% (active).

With `CS(=O)(=O)c1ccc(-c2[nH]c3ccc(F)cc3c2/C=N/NC(N)=S)cc1`, the growth was 63.1% (inactive).

As to `CC(C)c1ccc(C(=O)OC(=O)c2ccc(C(C)C)cc2)cc1`, the growth is 97.9% (inactive).

As for `N=C(N)c1ccc(-c2ccc(-c3ccc(Cl)c(Cl)c3)o2)nc1`, the growth is 109% (inactive).

With `N#C/C=C(\c1ccc([N+](=O)[O-])cc1)n1nnc2cc(Cl)c(Cl)cc21`, the growth is 39.7% (inactive).

As for `CS(=O)(=O)c1ccc(-c2nc3cc(Cl)ccc3n2CC(=O)NO)cc1`, the growth is 88.7% (inactive).

For the compound `CC(=O)Nc1cccc(C2=CC(c3ccc(C)cc3)n3ncnc3N2)c1` (stereo not drawn), the growth was 92.7% (inactive).

For the compound `CCn1c(Sc2nnc(NC(=O)CCN3CCCC3)s2)nc2c1c(=O)n(C)c(=O)n2C`, the growth is 103% (inactive).

`N#Cc1c(NC(=O)c2cccc(C(F)(F)F)c2)sc2c1CCC(=O)C2`: the growth was 13.6% (inactive).

With `CC(C)(C)c1ccc(C(=O)Nc2sc3c(c2C(N)=O)CCC(=O)C3)cc1`, the growth was 30.8% (inactive).

Regarding `CCOC(=O)c1c(C)nc2c(c1N)/C(=C/c1cc(OC)c(OC)c(OC)c1)C(=O)N2c1ccc(OC)cc1`, the growth was 86.7% (inactive).

Take `Nc1nc(Nc2ccc(Cl)cc2)nn1S(=O)(=O)c1ccc(-c2ccc(F)cc2)cc1`: the growth is 84.4% (inactive).

As to `CCNCCNc1cc(-c2ccc(C(F)(F)F)cc2)c(C#N)c2nc3cc(Cl)c(Cl)cc3n12`, the growth was 99.8% (inactive).

With `C=CCN1C(=O)[C@]2(SC1=S)[C@H](c1cccc(Cl)c1)CN(C)[C@]21C(=O)NC2C=CC(Cl)=C[C@H]21` (stereo partly drawn), the growth was 43.4% (inactive).

Consider `O=C(/C=C/C12c3ccccc3C(c3ccccc31)C1C(=O)N(c3ccccc3)C(=O)C12)c1ccccc1` (stereo not drawn), for which the growth is -27.4% (active).

`O=S(=O)(Nc1ccsc1-c1nc(-c2ccccc2)no1)c1cc(Cl)cc(Cl)c1`: the growth was 98.6% (inactive).

`CNC1(C#N)CCN(Cc2ccccc2)CC1`: the growth was 104% (inactive).

Take `COc1cc2cc(Oc3ccc(NC(=O)Nc4cc(C(F)(F)F)cc(C(F)(F)F)c4)cc3)c(C)nc2cc1OCCN1CCCCC1`: the growth is 22.1% (inactive).

For the compound `CC(C)n1nc(C#Cc2cccc3cc(-c4cccc(C(F)(F)F)c4)ncc23)c2c(N)ncnc21`, the growth is 48.2% (inactive).

For the compound `N[C@@H]1CCC[C@H]1NCCCCN1C(=O)c2cccc3cccc(c23)C1=O`, the growth was 91.9% (inactive).

Turning to `CCN(CC)CCOC(=O)N1c2ccccc2Sc2ccccc21`, the growth is 95.2% (inactive).
